Laboratory results from the supplement of paper PMC12282887.
± gives the standard deviation of the averaged measurements.

Tests used:
Experiment in all cases: promoter activity interaction Z-score (Lux/OD deviation from empty-vector control); higher = stronger promoter induction by the compound
[1] = system: E. coli BW25113 acrABp lux reporter
Summary of the method: (§1)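 Every compound was given at four 1:2 dilutions, in biological duplicates, to E. coli BW25113 carrying low-copy luxCDABE promoter reporters in wild-type or single-gene deletion backgrounds. Growth in 40 µl LB Lennox in 384-well plates at 37°C was followed by OD600 and luminescence readings every 30 min for 12 h, integrated over 0–8 h for wild type and 1–9 h for deletion strains, with wells below 10% of the median growth value excluded. Scores are Z-transformed residuals of growth-normalised luminescence fitted against a control.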

[2] = system: E. coli BW25113 marRABp lux reporter
Summary of the method: as §1

[3] = system: E. coli BW25113 micFp lux reporter
Summary of the method: as §1

[4] = system: E. coli BW25113 ompFp lux reporter
Summary of the method: as §1

[5] = system: E. coli BW25113 robp lux reporter
Summary of the method: as §1

[6] = system: E. coli BW25113 soxSp lux reporter
Summary of the method: as §1

[7] = system: E. coli BW25113 tolCp lux reporter
Summary of the method: as §1

[8] = 0.0045 µg/ml, genetic background: wild type
[9] = 0.0045 µg/ml, genetic background: ΔmarA
[10] = 0.0045 µg/ml, genetic background: Δrob
[11] = 0.0045 µg/ml, genetic background: ΔsoxS
[12] = 0.009 µg/ml, genetic background: wild type
[13] = 0.009 µg/ml, genetic background: ΔmarA
[14] = 0.009 µg/ml, genetic background: Δrob
[15] = 0.009 µg/ml, genetic background: ΔsoxS
[16] = 1.8 µg/ml, genetic background: wild type
[17] = 1.8 µg/ml, genetic background: ΔmarA
[18] = 1.8 µg/ml, genetic background: Δrob
[19] = 1.8 µg/ml, genetic background: ΔsoxS
[20] = 3.7 µg/ml, genetic background: wild type
[21] = 3.7 µg/ml, genetic background: ΔmarA
[22] = 3.7 µg/ml, genetic background: Δrob
[23] = 3.7 µg/ml, genetic background: ΔsoxS
[24] = 7.3 µg/ml, genetic background: wild type
[25] = 7.3 µg/ml, genetic background: ΔmarA
[26] = 7.3 µg/ml, genetic background: Δrob
[27] = 7.3 µg/ml, genetic background: ΔsoxS
[28] = 14.7 µg/ml, genetic background: wild type
[29] = 14.7 µg/ml, genetic background: ΔmarA
[30] = 14.7 µg/ml, genetic background: ΔsoxS

C[C@H]1COc2c(N3CCN(C)CC3)c(F)cc3c(=O)c(C(=O)O)cn1c23 [Levofloxacin]
promoter activity interaction Z-score [1, 8]: 0.161 ± 0.16 | promoter activity interaction Z-score [1, 9]: 1.19 ± 0.57 | promoter activity interaction Z-score [1, 10]: 0.765 ± 0.3 | promoter activity interaction Z-score [1, 11]: 0.13 ± 0.43 | promoter activity interaction Z-score [1, 12]: 1.49 ± 0.47 | promoter activity interaction Z-score [1, 13]: 3.65 ± 2.5 | promoter activity interaction Z-score [1, 14]: 3 | promoter activity interaction Z-score [1, 15]: 0.933 ± 0.088 | promoter activity interaction Z-score [2, 8]: 0.0777 ± 0.09 | promoter activity interaction Z-score [2, 9]: 0.886 ± 0.81 | promoter activity interaction Z-score [2, 10]: 0.457 ± 0.39 | promoter activity interaction Z-score [2, 11]: 0.129 ± 0.058 | promoter activity interaction Z-score [2, 12]: 1.81 ± 0.43 | promoter activity interaction Z-score [2, 14]: 2.37 | promoter activity interaction Z-score [2, 15]: 1.61 ± 0.18 | promoter activity interaction Z-score [3, 8]: -0.267 ± 0.3 | promoter activity interaction Z-score [3, 9]: 0.407 ± 0.14 | promoter activity interaction Z-score [3, 10]: 0.249 ± 0.18 | promoter activity interaction Z-score [3, 11]: 0.076 ± 0.062 | promoter activity interaction Z-score [3, 12]: 0.268 ± 0.26 | promoter activity interaction Z-score [3, 13]: 0.154 ± 0.1 | promoter activity interaction Z-score [3, 14]: -0.048 | promoter activity interaction Z-score [3, 15]: 0.58 ± 0.097 | promoter activity interaction Z-score [4, 8]: 0.0942 ± 0.084 | promoter activity interaction Z-score [4, 9]: 0.337 ± 0.47 | promoter activity interaction Z-score [4, 10]: 0.283 ± 0.32 | promoter activity interaction Z-score [4, 11]: 0.00971 ± 0.41 | promoter activity interaction Z-score [4, 12]: 0.729 ± 0.33 | promoter activity interaction Z-score [4, 13]: 1.02 ± 1.5 | promoter activity interaction Z-score [4, 15]: 2.15 ± 2.1 | promoter activity interaction Z-score [5, 8]: 0.859 ± 0.36 | promoter activity interaction Z-score [5, 9]: 0.95 ± 0.41 | promoter activity interaction Z-score [5, 10]: -0.178 ± 0.062 | promoter activity interaction Z-score [5, 11]: 0.248 ± 0.29 | promoter activity interaction Z-score [5, 12]: -0.182 ± 0.079 | promoter activity interaction Z-score [5, 13]: 0.841 ± 0.84 | promoter activity interaction Z-score [5, 14]: 0.348 | promoter activity interaction Z-score [5, 15]: -0.154 ± 1.2 | promoter activity interaction Z-score [6, 8]: -0.114 ± 0.024 | promoter activity interaction Z-score [6, 9]: 0.133 ± 0.013 | promoter activity interaction Z-score [6, 10]: -0.071 ± 0.15 | promoter activity interaction Z-score [6, 11]: 0.197 ± 0.43 | promoter activity interaction Z-score [6, 12]: 0.185 ± 0.047 | promoter activity interaction Z-score [6, 13]: 0.0863 ± 0.079 | promoter activity interaction Z-score [6, 14]: -0.0469 ± 0.15 | promoter activity interaction Z-score [6, 15]: 2.32 ± 0.6 | promoter activity interaction Z-score [7, 8]: -0.228 ± 1.2 | promoter activity interaction Z-score [7, 9]: 0.741 ± 0.18 | promoter activity interaction Z-score [7, 10]: -0.128 ± 1 | promoter activity interaction Z-score [7, 11]: -0.647 ± 0.99 | promoter activity interaction Z-score [7, 12]: 0.287 ± 1 | promoter activity interaction Z-score [7, 13]: 0.606 | promoter activity interaction Z-score [7, 14]: -0.887 | promoter activity interaction Z-score [7, 15]: 2.55 ± 1.9

CC[C@H]1OC(=O)[C@H](C)[C@@H](O[C@H]2C[C@@](C)(OC)[C@@H](O)[C@H](C)O2)[C@H](C)[C@@H](O[C@@H]2O[C@H](C)C[C@H](N(C)C)[C@H]2O)[C@](C)(O)C[C@@H](C)C(=O)[C@H](C)[C@@H](O)[C@]1(C)O [Erythromycin]
promoter activity interaction Z-score [1, 16]: 0.453 ± 0.14 | promoter activity interaction Z-score [1, 17]: 0.681 ± 0.23 | promoter activity interaction Z-score [1, 18]: 0.159 ± 0.56 | promoter activity interaction Z-score [1, 19]: 0.201 ± 0.23 | promoter activity interaction Z-score [1, 20]: 0.762 ± 0.17 | promoter activity interaction Z-score [1, 21]: -1.09 ± 0.061 | promoter activity interaction Z-score [1, 22]: 0.417 ± 0.063 | promoter activity interaction Z-score [1, 23]: 1.35 ± 1.5 | promoter activity interaction Z-score [1, 24]: 1.66 ± 0.12 | promoter activity interaction Z-score [1, 25]: -0.406 ± 0.24 | promoter activity interaction Z-score [1, 26]: 1.7 ± 0.48 | promoter activity interaction Z-score [1, 27]: 2.23 ± 1.1 | promoter activity interaction Z-score [1, 28]: 7.47 ± 0.26 | promoter activity interaction Z-score [2, 16]: 0.316 ± 0.064 | promoter activity interaction Z-score [2, 17]: 0.0943 ± 0.048 | promoter activity interaction Z-score [2, 18]: 0.109 ± 0.022 | promoter activity interaction Z-score [2, 19]: 0.268 ± 0.14 | promoter activity interaction Z-score [2, 20]: 0.459 ± 0.1 | promoter activity interaction Z-score [2, 21]: 0.54 ± 0.35 | promoter activity interaction Z-score [2, 22]: 0.617 ± 0.38 | promoter activity interaction Z-score [2, 23]: 0.806 ± 0.22 | promoter activity interaction Z-score [2, 24]: 1.87 ± 0.21 | promoter activity interaction Z-score [2, 25]: 1.31 ± 0.22 | promoter activity interaction Z-score [2, 26]: 1.34 ± 0.3 | promoter activity interaction Z-score [2, 27]: 1.3 ± 0.3 | promoter activity interaction Z-score [2, 28]: 2.2 ± 0.17 | promoter activity interaction Z-score [2, 29]: 2.59 | promoter activity interaction Z-score [3, 16]: 0.913 ± 0.45 | promoter activity interaction Z-score [3, 17]: -0.122 ± 0.027 | promoter activity interaction Z-score [3, 18]: -0.273 ± 0.066 | promoter activity interaction Z-score [3, 19]: 0.0903 ± 0.17 | promoter activity interaction Z-score [3, 20]: 0.742 ± 0.35 | promoter activity interaction Z-score [3, 21]: -0.1986 ± 0.0018 | promoter activity interaction Z-score [3, 22]: -0.176 ± 0.13 | promoter activity interaction Z-score [3, 23]: 0.695 ± 0.24 | promoter activity interaction Z-score [3, 24]: 0.748 ± 0.99 | promoter activity interaction Z-score [3, 25]: -0.167 ± 0.085 | promoter activity interaction Z-score [3, 26]: -0.148 ± 0.073 | promoter activity interaction Z-score [3, 27]: -0.224 ± 0.12 | promoter activity interaction Z-score [3, 28]: -1.13 ± 0.77 | promoter activity interaction Z-score [3, 29]: -0.537 ± 0.026 | promoter activity interaction Z-score [3, 30]: -0.792 ± 0.2 | promoter activity interaction Z-score [4, 16]: 0.573 ± 0.45 | promoter activity interaction Z-score [4, 17]: 0.458 ± 0.21 | promoter activity interaction Z-score [4, 18]: 0.2177 ± 0.0014 | promoter activity interaction Z-score [4, 19]: 0.925 ± 0.37 | promoter activity interaction Z-score [4, 20]: 0.894 ± 0.58 | promoter activity interaction Z-score [4, 21]: 0.288 ± 0.31 | promoter activity interaction Z-score [4, 22]: 1.58 ± 1.1 | promoter activity interaction Z-score [4, 23]: 2.48 ± 1.1 | promoter activity interaction Z-score [4, 24]: 1.78 ± 0.84 | promoter activity interaction Z-score [4, 25]: 1.17 ± 0.52 | promoter activity interaction Z-score [4, 26]: 1.96 ± 2 | promoter activity interaction Z-score [4, 27]: 1.97 ± 0.072 | promoter activity interaction Z-score [4, 28]: -0.66 ± 0.73 | promoter activity interaction Z-score [4, 30]: -1.6 | promoter activity interaction Z-score [5, 16]: -0.139 ± 0.59 | promoter activity interaction Z-score [5, 17]: -0.666 ± 0.22 | promoter activity interaction Z-score [5, 18]: -0.816 ± 0.1 | promoter activity interaction Z-score [5, 19]: -0.469 ± 0.72 | promoter activity interaction Z-score [5, 20]: -0.638 ± 0.12 | promoter activity interaction Z-score [5, 21]: -2.16 ± 0.55 | promoter activity interaction Z-score [5, 22]: -1.32 ± 0.2 | promoter activity interaction Z-score [5, 23]: -0.16 ± 0.77 | promoter activity interaction Z-score [5, 24]: -2.01 ± 0.31 | promoter activity interaction Z-score [5, 25]: -2.33 ± 0.13 | promoter activity interaction Z-score [5, 26]: -2.18 ± 0.23 | promoter activity interaction Z-score [5, 27]: -2.29 ± 0.77 | promoter activity interaction Z-score [5, 28]: -2.43 ± 0.2 | promoter activity interaction Z-score [5, 29]: -3.56 ± 0.35 | promoter activity interaction Z-score [6, 16]: 0.111 ± 0.015 | promoter activity interaction Z-score [6, 17]: 0.214 ± 0.046 | promoter activity interaction Z-score [6, 18]: -0.111 ± 0.089 | promoter activity interaction Z-score [6, 19]: 0.0397 ± 0.3 | promoter activity interaction Z-score [6, 20]: -0.0179 ± 0.043 | promoter activity interaction Z-score [6, 21]: -0.0482 ± 0.098 | promoter activity interaction Z-score [6, 22]: 0.228 ± 0.28 | promoter activity interaction Z-score [6, 23]: 0.647 ± 0.18 | promoter activity interaction Z-score [6, 24]: 0.0493 ± 0.044 | promoter activity interaction Z-score [6, 25]: 0.351 ± 0.19 | promoter activity interaction Z-score [6, 26]: 0.215 ± 0.16 | promoter activity interaction Z-score [6, 27]: 1.65 ± 0.52 | promoter activity interaction Z-score [6, 28]: 0.956 ± 0.22 | promoter activity interaction Z-score [6, 29]: 0.78 ± 0.098 | promoter activity interaction Z-score [6, 30]: 3.05 ± 2.9 | promoter activity interaction Z-score [7, 16]: 0.39 ± 0.18 | promoter activity interaction Z-score [7, 17]: -0.768 ± 0.45 | promoter activity interaction Z-score [7, 18]: -0.66 ± 0.14 | promoter activity interaction Z-score [7, 19]: -0.318 ± 0.13 | promoter activity interaction Z-score [7, 20]: 0.0127 ± 0.24 | promoter activity interaction Z-score [7, 21]: -1.38 ± 0.97 | promoter activity interaction Z-score [7, 22]: -0.333 ± 1.4 | promoter activity interaction Z-score [7, 23]: -0.0456 ± 0.47 | promoter activity interaction Z-score [7, 24]: 0.177 ± 1.4 | promoter activity interaction Z-score [7, 25]: -0.63 ± 0.74 | promoter activity interaction Z-score [7, 26]: 0.449 ± 2.3 | promoter activity interaction Z-score [7, 27]: 0.434 ± 0.85 | promoter activity interaction Z-score [7, 28]: 1.66 ± 1.9 | promoter activity interaction Z-score [7, 29]: -1.14 ± 3.2 | promoter activity interaction Z-score [7, 30]: 0.542 ± 0.66
